Screens from PubChem.
This is a sample that favours compounds with a hit; in the whole collection about 28% have one here.
CYP2C19 act – cytochrome P450 2C19 (human) activation; P33261; recombinant CYP2C19, luciferin-H EGE luminescence; active compounds read high; 0 = fully inhibited enzyme, 1 = untreated enzyme; activation factor at 5 µM; 96,000 tested, under 10 active;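 active = activation factor of at least 2 at 5 µM in the primary screen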
Target sequence (P33261 whole entry, looked up): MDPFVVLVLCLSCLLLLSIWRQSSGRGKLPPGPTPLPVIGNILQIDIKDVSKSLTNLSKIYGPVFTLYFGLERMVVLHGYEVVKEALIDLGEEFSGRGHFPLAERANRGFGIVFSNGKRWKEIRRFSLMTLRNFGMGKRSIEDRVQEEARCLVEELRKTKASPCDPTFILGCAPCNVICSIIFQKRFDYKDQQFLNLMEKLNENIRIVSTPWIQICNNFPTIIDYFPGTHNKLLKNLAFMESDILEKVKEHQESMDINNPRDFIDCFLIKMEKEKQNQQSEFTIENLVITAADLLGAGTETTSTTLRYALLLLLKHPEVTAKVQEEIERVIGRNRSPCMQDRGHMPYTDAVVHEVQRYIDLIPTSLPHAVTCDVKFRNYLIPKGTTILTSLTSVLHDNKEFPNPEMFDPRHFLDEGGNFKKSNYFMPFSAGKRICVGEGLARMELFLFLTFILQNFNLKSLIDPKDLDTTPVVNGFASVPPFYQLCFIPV
CYP2C9 inhib – human CYP2C9 inhibition. CYP2C9 Supersomes, luciferin-H conversion, luminescence. actives 20% (n = 96,000). P11712. AID 777. inhibition, % at 5 µM;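 active = blocking of liver enzyme CYP2C9 beyond about 50% at 5 µM, limit read from the data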
DAT uptake mod – modulates human dopamine transporter uptake under cocaine | LLC-PK1 hDAT cells, [14C]-dopamine uptake with cocaine IC80; actives deviate in either direction | B-score at 10 µM | actives 1.3% (n = 110,000) | AID 449768;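 active = Z score or B-score, a plate-position-corrected score, falls beyond the plate's 99.7% confidence bounds, in either direction; inactive = both scores lie inside the 99.7% bounds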
CYP2C9 act – activators of human CYP2C9 | recombinant CYP2C9, luciferin-H conversion, luminescence; active compounds read high; factor 1 = untreated enzyme, 0 = blocked | activation factor at 5 µM | actives 1.4% (n = 96,000) | AID 1024;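 active = activation factor of 2 or more for CYP2C9 at a 5 µM dose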
CYP2C19 inhib – inhibitors of human CYP2C19; P33261; CYP2C19 Supersomes, luciferin-H EGE luminescence, 30 min; inhibition, % at 5 µM; actives 21% (n = 96,000); AID 778;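 active = CYP2C19 inhibition above a set limit at 5 µM in the primary screen, cut at about 50% in these data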
D1 allo mod – allosteric modulators of human D1 dopamine receptor; P21728; B-score at 10 µM; HEK293 D1, CRE-luciferase, dopamine EC30 potentiation; actives deviate in either direction; actives 5.9% (n = 58,000); AID 641;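 active = luminescence count or its row- and column-corrected plate score outside the 99.7% band of the plate's sample wells, on either side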
Of the large screens only hits and unclear results are named; the others gave an inactive call.

CC1CCCC(C)N1C(=O)CN1C(=O)C(C)(C)Oc2ccc(C(=O)NC3CCCC3)cc21 (stereo not given)	none (no result: D1 allo mod)
Cn1c(=O)c2c(nc(SCC(=O)O)n2Cc2cc3c(cc2Cl)OCO3)n(C)c1=O	none (no result: D1 allo mod)
O=S(=O)(c1cccs1)N1CCN(CC(O)COc2cccc(Br)c2)CC1 (stereo not given)	none (no result: D1 allo mod)
Cn1c(C(=O)NCCCN2CCN(c3ccc(F)cc3)CC2)cc2c(=O)n(C)c3ccccc3c21	D1 allo mod -5.2 (no result: CYP2C19 act, CYP2C9 inhib, DAT uptake mod, CYP2C9 act, CYP2C19 inhib)
CN(C)c1ccc(NC(=O)CC2NCCNC2=O)cc1 (stereo not given)	none
FC(F)(F)c1cc(-c2cccs2)nc(-n2cc(Cl)cn2)n1	none (no result: D1 allo mod)
CCOC(=O)N1CCN(C(=O)CCSCCc2ccncc2)CC1	CYP2C19 inhib 63
CCOC(=O)c1nc(C)c(C(C)=O)s1	none (no result: CYP2C19 act, CYP2C9 inhib, CYP2C9 act, CYP2C19 inhib, D1 allo mod)
COc1ccc(N2C(=O)CSC23C(=O)N2c4c(cccc43)C(C)=CC2(C)C)cc1 (stereo not given)	CYP2C9 inhib 80, CYP2C19 inhib 98 (no result: D1 allo mod)
Cc1ccccc1NC(=O)CC1(c2ccc(N(C)C)cc2)C(=O)c2ccccc2C1=O	CYP2C19 inhib 56 (no result: D1 allo mod)
Nc1nnc(SCc2ccccc2Cl)s1	CYP2C19 inhib 67.8
Cc1ccc(NC(=O)C2CCN(S(=O)(=O)c3c(C)[nH]c(=O)[nH]c3=O)CC2)cc1	none (no result: D1 allo mod)
CCOC(=O)c1c(-c2ccccc2)nnn1-c1nc(OCC)nc(N2CCCCC2)n1	CYP2C9 inhib 60, DAT uptake mod 1.8, CYP2C19 inhib 88
Cc1cc(NC(=O)CSc2c3c(nc4ccccc24)CCC3)no1	CYP2C9 inhib 55.7, CYP2C19 inhib 54.8 (no result: DAT uptake mod)
CN(C)c1nc(N)nc(Cn2ccnc2)n1	CYP2C19 inhib 54
Cc1ccc(/C(O)=C2/C(=O)C(=O)N(CCN3CCOCC3)C2c2cccs2)cc1 (stereo not given)	none (no result: DAT uptake mod, D1 allo mod)
CN(CC(CC(=O)Nc1nncs1)c1ccccc1)S(=O)(=O)c1ccc(Br)cc1 (stereo not given)	CYP2C9 inhib 56.6, CYP2C19 inhib 94.5 (no result: D1 allo mod)
O=C(NCC1CCCO1)c1ccc2c(=O)n(Cc3ccco3)c(SCC(=O)N3CCCC3)nc2c1 (stereo not given)	none (no result: D1 allo mod)
CCOC(=O)CSC1=C(C#N)C(c2ccc(C)cc2)C(C(=O)OC)C(=O)N1 (stereo not given)	CYP2C19 inhib 54
CCCCCc1cc(=O)oc2c(C(CCN(CC)CC)c3ccc(N(C)C)cc3)c(OC)cc(OC)c12 (stereo not given)	none (no result: CYP2C19 act, CYP2C9 inhib, CYP2C9 act, CYP2C19 inhib, D1 allo mod)
N#Cc1cc(C#N)c(N2CCN(c3cccc(Cl)n3)CC2)nc1N	CYP2C19 inhib 97.8 (no result: D1 allo mod)
COc1ccc(NC(=S)Nc2nc(CC(=O)Nc3ccccc3OC)cs2)cc1	none (no result: D1 allo mod)
COc1ccc(/C=C2\CCc3ccccc3C2=O)cc1OC	CYP2C9 inhib 53 (no result: D1 allo mod)
COc1cc(Cn2c(N)c(C#N)c3nc4ccccc4nc32)cc(OC)c1	CYP2C9 inhib 56 (no result: DAT uptake mod)
O=C(CSc1nnc(-c2ccc(F)cc2)o1)Nc1ccc(S(=O)(=O)N2CCCCCC2)cc1	none
CCOC(=O)c1cnn(-c2ncnc3c2oc2ccccc23)c1N	D1 allo mod -3.71
CCC(=O)N1c2ccccc2[C@@H](N(C(C)=O)c2ccccc2)C[C@H]1C	none
CN(CC(=O)N1CCc2ccccc21)S(=O)(=O)c1ccc(Cl)cc1	CYP2C9 act 2.7, CYP2C19 inhib 60
CCc1ccccc1NS(=O)(=O)c1cc(C)ccc1OC	CYP2C9 inhib 54, CYP2C19 inhib 84
O=C(/C=C\Nc1cccc(F)c1)c1ccc2c(c1)OCO2	D1 allo mod -6.9
Cn1c(Cl)nc2c1c(=O)n(Cc1cccc(Br)c1)c(=O)n2C	CYP2C19 inhib 94 (no result: D1 allo mod)
CN(Cc1nc(-c2ccncc2)no1)S(=O)(=O)c1ccc(Cl)cc1	CYP2C9 inhib 93, CYP2C19 inhib 96
COc1c(C)cccc1C(=O)Nc1cc(-c2nn3c(C)nnc3s2)ccc1C	none (no result: CYP2C19 act, CYP2C9 inhib, CYP2C9 act, CYP2C19 inhib)
COc1cc(C#CC#CCN2CCCCC2)ccc1O	none
Cc1ccc(S(=O)(=O)CCc2nc3ccccc3s2)cc1C	CYP2C19 inhib 58 (no result: D1 allo mod)
Cn1c(=O)c2c(nc(CN3CCOCC3)n2CC(O)CO)n(C)c1=O (stereo not given)	none
CCc1ccc(C2(C)SC(NC(C)=O)=NN2C(C)=O)cc1 (stereo not given)	CYP2C19 inhib 71 (no result: D1 allo mod)
O=[N+]([O-])c1ccc(Nc2nc(N/N=C\c3ccc4c(c3)OCO4)nc(N3CCCCC3)n2)cc1	none (no result: D1 allo mod)
CCCC[C@@H]1CCCO[C@@](C(=O)NCc2ccccn2)(C(F)(F)F)C1	DAT uptake mod 3.08 (no result: CYP2C19 act, CYP2C9 inhib, CYP2C9 act, CYP2C19 inhib, D1 allo mod)
COc1ccc(N2CCN(CCNC(=O)c3ccc(NC(=O)C4CCCO4)cc3)CC2)cc1 (stereo not given)	none
Cc1ccc(S(=O)(=O)c2ccc(C)cc2)cc1	none (no result: D1 allo mod)
O=C(Nc1ccc(-c2noc(COc3ccccc3Cl)n2)cc1)c1ccco1	none (no result: CYP2C19 act, CYP2C9 inhib, CYP2C9 act, CYP2C19 inhib, D1 allo mod)
N#CC(C(=O)NC1CCCCC1)c1nc2ccccc2nc1N1CCCCC1 (stereo not given)	none (no result: CYP2C19 act, CYP2C9 inhib, DAT uptake mod, CYP2C9 act, CYP2C19 inhib)
CC(C)c1cc(NC(=O)CSc2nnc(-c3ccccc3F)n2C)on1	CYP2C9 inhib 58
CCC(C)(C)n1nnnc1C(c1ccc(O)c(OC)c1)N1CCc2ccccc2C1 (stereo not given)	none (no result: D1 allo mod)
COc1ccc(C2(CN(C(C)=O)C(C)=O)CCCC2)cc1OC	CYP2C19 inhib 51.8
O=C(NCCOC(=O)c1ccc(C(=O)OCCNC(=O)c2ccccc2)o1)c1ccccc1	CYP2C9 inhib 83.4
CCOc1cccc(-c2nnc3sc(-c4ccc(C)cc4)nn23)c1	none (no result: DAT uptake mod, D1 allo mod)
Cc1nc(SCC(=O)NC2CCCC2)[nH]c(=O)c1Cc1ccccc1	none (no result: D1 allo mod)
Cc1c(C(=O)OC2CCCC2C)[nH]c2c1C(=O)CCC2 (stereo not given)	CYP2C9 inhib 54
CCc1ccc2[nH]c(=O)c(C(c3nnnn3Cc3ccc(OC)cc3)N3CCOCC3)cc2c1 (stereo not given)	none
O=C(OC(C(=O)NCc1cccs1)c1ccccn1)c1cccs1 (stereo not given)	CYP2C19 inhib 59
CCOC(=O)CNC(=O)c1cc(C)oc1C	none
CN1CCN(c2ccc(NC(=O)c3ccc4c(c3)OCO4)cc2)CC1	D1 allo mod -5.1
COCCCNC(=S)NC1CC2CCCC(C1)N2Cc1cccs1 (stereo not given)	none (no result: D1 allo mod)
CCOc1ccc(C(=O)CSc2nnc(N)s2)cc1	CYP2C19 inhib 58.1
CCCCn1c(-c2nn(C)cc2Cl)n[nH]c1=S	CYP2C19 inhib 52 (no result: D1 allo mod)
CCCCOc1ccc(S(=O)(=O)Nc2ccc(NC(C)=O)cc2)cc1	none (no result: CYP2C19 act, CYP2C9 inhib, CYP2C9 act, CYP2C19 inhib, D1 allo mod)
Cc1nn(CC(=O)Nc2sc3c(c2C#N)CCC(C(C)(C)C)C3)c(C)c1[N+](=O)[O-] (stereo not given)	none (no result: D1 allo mod)
COc1ccccc1CNC(=O)C1CCCN(S(=O)(=O)c2cnc[nH]2)C1 (stereo not given)	CYP2C9 inhib 90, CYP2C19 inhib 97
O=C(NC1CC2CCC(C1)N2C(=O)NCc1ccccc1)C1CC1 (stereo not given)	none
COC(=O)C(O)(CC(=O)Nc1cc(Cl)ccc1Cl)C(F)(F)F (stereo not given)	none (no result: CYP2C19 act, CYP2C9 inhib, CYP2C9 act, CYP2C19 inhib, D1 allo mod)
CCCCCCNC(=O)N1C/C=C\C(c2ccc(OC)cc2)N(Cc2ccc(F)cc2)C(=O)C1 (stereo not given)	none (no result: CYP2C19 act, CYP2C9 inhib, CYP2C9 act, CYP2C19 inhib, D1 allo mod)
CSc1ccc(S(=O)(=O)Nc2ccc(F)cc2)cc1	CYP2C9 inhib 92.4, CYP2C19 inhib 100.1
O=c1[nH]c2cc3c(cc2cc1CN(Cc1ccccc1)Cc1nnnn1Cc1ccco1)OCCO3	none
